HCMV inh – blocks human cytomegalovirus replication; HFF cells, HCMV-luciferase reporter, 72 h; stronger effect = lower value; activity change, negative = inhibition, % at 57.5 µM; actives 4.5% (n = 410,000); AID 1259415; in the data active means activity change below about -60%; inconclusive means no clear call, values can overlap the other calls; inactive means above about -39%
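HFF cells seeded 16 h at 37C, treated with compounds, infected with luciferase-reporter HCMV at MOI 1 PFU/cell; luciferase read at 72 h post infection, normalized to buffer-only and Salinomycin controls.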
AmpC detergent – blocks E. coli AmpC beta-lactamase in detergent assay. AmpC hydrolysis of nitrocefin, absorbance 480 nm, 0.01% Triton. Potency, µM (series often up to 114 µM), for inactives: at the top dose activity change, negative = inhibition, most hits filed as inhibitors. actives 0.041% (n = 370,000);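 further: potency means the concentration at half of the fitted maximal effect; 0% = no-compound wells and -100% = no-enzyme wells; nearly all actives have a fitted effect of over 25% in size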
Target sequence (P00811 whole entry, looked up): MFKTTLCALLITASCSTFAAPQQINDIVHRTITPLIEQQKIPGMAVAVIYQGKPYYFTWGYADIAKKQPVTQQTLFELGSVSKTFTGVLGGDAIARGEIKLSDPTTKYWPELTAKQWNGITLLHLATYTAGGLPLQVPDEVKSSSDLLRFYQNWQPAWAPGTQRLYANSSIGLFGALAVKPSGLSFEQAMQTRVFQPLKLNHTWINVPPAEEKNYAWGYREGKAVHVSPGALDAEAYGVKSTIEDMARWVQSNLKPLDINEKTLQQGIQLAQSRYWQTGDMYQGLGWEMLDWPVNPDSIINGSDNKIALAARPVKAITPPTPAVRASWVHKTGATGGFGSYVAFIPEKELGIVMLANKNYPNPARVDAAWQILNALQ
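20 mM phosphate pH 7.0 + 0.01% (detergent screen) or 0.0001% Triton X-100; 5.3 nM AmpC reagent; cpd preinc 15 min RT; nitrocefin (800 uM stock) to start; A480 q20 s × 4 min; Activity was normalised to no-enzyme and no-compound control wells.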
AmpC inh no detg – AmpC beta-lactamase inhibition without detergent | AmpC nitrocefin hydrolysis, absorbance 480 nm, 0.0001% Triton | Potency, µM (titrated, usually from 57.1 µM), inactives show at the highest dose activity change, negative = inhibition, actives largely listed as inhibitors | actives 0.52% (n = 330,000) | AID 485341;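 further: potency means the concentration at half of the fitted maximal effect; plate controls were no compound for no effect and no enzyme for full effect; nearly all actives have a fitted effect of over 20% in size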
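AmpC (5.3 nM in the dispensed reagent) in 20 mM phosphate pH 7.0 with 0.01% (detergent screen) or 0.0001% Triton X-100 was preincubated with compounds for 15 min at room temperature. Nitrocefin was then added from an 800 uM solution, and hydrolysis was followed at 480 nm.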
FMDV antiviral – blocks foot and mouth disease virus; FMDV antiviral cell-based qHTS; Potency, µM (top dose mostly 57.9 µM), for inactives: top-dose activity change, negative = inhibition, usual class: inhibitors; AID 1159524; actives 1.2% (n = 410,000); calls by dose curve; tested in HEK293T cells; further: read-out not given here; potency means the concentration at half of the fitted maximal effect; nearly all actives have a fitted effect of over 45% in size
HCV inh – inhibitors of hepatitis C virus infection. Huh7.5.1 HCVcc-Cre infection, luciferase reporter, 44 h. actives 3.4% (n = 340,000). Potency, µM (highest dose often 41.8 µM), without a hit: at the highest dose activity change, negative = inhibition, actives largely listed as inhibitors; further: potency means the concentration at half of the fitted maximal effect
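A cell-based infection assay in which seeded cells (1,000 per well) receive test compound after 4 h, are inoculated with HCVcc-Cre at approximately 0.5 moi, and are incubated 44 h before luminescence detection.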
* hit, by the source's call; ? = inconclusive; / = no result shown; [ ] = dose if it differs, or a comment. An excerpt weighted towards active compounds, which were near 7.3% of everything screened. Unless noted, the call rests on the fitted dose curve; in most records, active means well fitted curve in the direction sought with a large enough effect; inconclusive means small, poorly fitted or top-dose-only effect, or another doubt; inactive means no such curve, though single readings can be large; an effect the other way counts as inactive or inconclusive. Unless noted, on the % scale 0 is the no-effect control and ±100 the full control effect.

SMILES | HCMV inh | AmpC detergent | AmpC inh no detg | FMDV antiviral | HCV inh
CCOc1ccccc1N(CC(=O)Nc1ccc(OC)c(Cl)c1)S(=O)(=O)c1ccccc1 | -62* | -6% | / | -7% | /
Cc1cc(C)nc(NS(=O)(=O)c2ccc(N)cc2)n1 | -66* | ? | -27% | 31% | -7%[8.37 µM]
Cc1cc(C)c(C(N)=O)c(SCC(=O)c2cc(C)n(-c3cc(C)on3)c2C)n1 | ? | / | 5% | ? | 2.2µM*
CCCCOc1c(Cl)cc(C(=O)N2CCN(CC(=O)N3CCCC3)CC2)cc1OCC | -29 | -12% | 157% | -29% | 10µM*
O=C(NC1CCSc2ccccc21)c1cccc(Cl)c1 (stereo unspecified) | -13 | -5% | 45% | ? | -14%
Cc1ccccc1-n1c(/C=C/c2ccccc2F)nc2ccccc2c1=O | -85* | 11% | / | ? | /
O=C(Nc1ccncc1)c1cccc(S(=O)(=O)N2CCN(c3ccc(F)cc3)CC2)c1 | -71* | -14% | -31% | 20µM* | ?
C/C(=N\NC(=O)c1cc(C)nc2ccccc12)c1ccncc1 | 6 | -2% | -26% | -6% | 14%
CCN(CC)C(=O)c1ncn2c1C(=O)N(C)CC2 | -19 | / | / | -7% | /
COc1ccc2c(/C=N/NS(=O)(=O)c3ccc(C)cc3)c[nH]c2c1 | 8 | -6% | -52% | 62% | ?
COc1cc(OC)c(OC)cc1/C=C/C(=O)c1ccc(NS(=O)(=O)c2ccc(C)cc2)cc1 | -78* | -8% | ? | -13% | ?
Cc1c(C(=O)Nc2ccc(S(=O)(=O)N(C)C3CCN(C)CC3)cc2)oc2ccccc12 | ? | -10% | 152% | -23% | 6.3µM*
Cc1ccc(C2(C)NC(=O)N(CC(=O)Nc3nc(-c4ccccn4)cs3)C2=O)cc1 (stereo unspecified) | -36 | -3% | -22% | -20% | 6.3µM*
O=C(Nc1ccc(NC(=O)c2ccco2)nc1)c1cccnc1 | 107 | -8% | -13% | -7% | 12%
O=C1CN(C(=O)Cc2ccc(F)cc2)C(c2ccccc2)c2cc(Br)ccc2N1 (stereo unspecified) | 15 | ? | / | -15% | /
CCC(C)Nc1nc(N)c([N+](=O)[O-])c(NCc2ccccc2)n1 (stereo unspecified) | -26 | 0% | -47% | ? | 11µM*
O=C(Cc1ccccc1)N(Cc1cccnc1)c1nc2ccc(F)cc2s1 | 29 | 6% | / | -3% | /
COC(=O)c1ccc(NC(=S)Nc2ccc3ccccc3c2)cc1 | 141 | -1% | 0.25µM* | 31% | -9%
COc1ccc2c(c1)[C@@H](NS(C)(=O)=O)[C@H](C)[C@@H](C(C)C)N2 | 9 | / | / | / | /
CCNC1=C(Cl)C(=O)c2ccccc2C1=O | -33 | 10% | -19% | -25% | ?
Nc1c2c(nc3ccc(Br)cc13)N(c1ccccc1)CC2 | -9 | 0% | -39% | / | 7.1µM*
Cc1c(F)cccc1NS(=O)(=O)c1ccc2c(c1)c(C)cc(=O)n2C | 6 | 2% | 25% | 29% | -8%
CCOC(=O)CCNC(=O)C1=CN2CCN(Cc3c(C)noc3C)C(=O)N=C2O1 | -4 | / | / | / | /
NC(=O)c1c(NC(=O)COC(=O)c2ccc(O)c(Cl)c2)sc2c1CCCC2 | 11 | / | 16µM* | 5% | -13%
O=C(NC1CCCC1)c1cn(C2CCN(Cc3cccc4cccnc34)CC2)nn1 | / | / | / | -7% | /
SMILES | HCMV inh | AmpC detergent | AmpC inh no detg | FMDV antiviral | HCV inh
O=C(COc1ccccc1)Nc1ccc2c(c1)Cc1cc(NC(=O)COc3ccccc3)ccc1-2 | -80* | -14% | -18% | -8% | ?
COc1ccc(-c2c[n+]3c(n2-c2c(C)n(C)n(-c4ccccc4)c2=O)CCCCC3)cc1 | 1 | 2% | -28% | 27% | 16%
CNC(=O)C1CCC(Cn2c(=O)c3sccc3n(CC(=O)NCc3ccccc3)c2=O)CC1 (stereo unspecified) | 41 | 14% | / | -7% | /
CC(=O)Nc1ccc(NC(=O)CN(c2ccc([N+](=O)[O-])cc2)S(=O)(=O)c2ccccc2)cc1 | ? | 4% | -56% | -2% | -20%
COc1ccc(Br)cc1CNC(=O)CCc1cn(Cc2ccc(C)cc2)c2ccccc12 | -16 | 18% | / | -14% | /
COc1ccc2cc(C(N)=O)c(=Nc3ccccc3)oc2c1 | ? | ? | -17% | -11% | ?
Cn1c(/C(C#N)=C/c2ccc(O)cc2)nc2ccccc21 | 16 | -10% | -51% | 16% | -11%
CC1(C)COC(/C=C/c2ccc([N+](=O)[O-])cc2)=N1 | -101* | -10% | -16% | 0% | ?
Cc1c(C(=O)Nc2ccc(C(=O)O)cc2)nnn1-c1ccccc1 | -74* | -6% | / | 10µM* | /
NC1=NC[C@H](CC2CCCCC2)N1CCc1cc(C(F)(F)F)cc(C(F)(F)F)c1 | -100* | 2% | 66% | ? | 7%
CC1(c2nnnn2Cc2ccccc2)CCC(=O)N1C1CC1 (stereo unspecified) | 15 | / | / | -28% | /
O=c1c2ccccc2sc2c(CO)ccc(NCCN3CCCCC3)c12 | -98* | / | / | ? | ?
Cc1cc2cccc(C)c2nc1SCC(=O)NNC(=O)c1ccco1 | ? | -10% | -35% | -14% | 5%
Cc1noc(C)c1CSCC(=O)OCc1nnc(-c2ccc([N+](=O)[O-])cc2)o1 | -2 | / | -12% | -12% | -2%
O=C1[C@H](Cc2ccccc2)NCCCC[C@@H](c2ccc(Cl)cc2)N1Cc1ccccc1 | 0 | / | / | 0% | 19%
COc1cc(-c2nc(-c3ccccc3)c(-c3ccc(Br)cc3)[nH]2)cc(OC)c1O | 3 | 9% | / | 5% | /
COCCNC(=O)CN(c1ccc(F)cc1)S(=O)(=O)c1ccc2c(c1)OCCO2 | 4 | 2% | 8% | 12% | 1%
O=c1c2cc([N+](=O)[O-])ccc2nc2n1CCCC2 | -65* | -4% | -27% | -7% | 0%
C#CCOCCOCCOCCNc1nc(N2CCN(C(=O)CCCCCCCCCCNC(=O)Cn3cc(C[C@@H](C)O)nn3)CC2)nc(N2CCN(C(=O)CCCCCCCCCCNC(=O)[C@@H]([C@H](C)CC)n3cc(CCCCCN)nn3)CC2)n1 | / | 4% | 321% | 35µM* | ?
Cc1ccc(NC(=O)CNc2cccc(S(=O)(=O)N3CCCC3)c2)cc1F | -18 | 2% | -11% | -5% | ?
Cc1cccc2nc(-c3ccccn3)c(Nc3ccc(F)cc3)n12 | -97* | 20% | / | ? | /
